Data taken from PubChem BioAssay AID1745845 (National Center for Advancing Translational Sciences (NCATS), 2022).
Screen size: about 360,000 compounds; about 2,600 (0.72%) were called active. Where a call stands in place of a potency, no number is given. Not shown: some 5% with an inconclusive outcome. The call rests on the fitted dose curve; in most records, active means well fitted inhibition curve with a large enough effect; inconclusive means small, poorly fitted or top-dose-only effect; inactive means no such curve, though single readings can be large or run the other way. The sample as a whole holds a higher share of actives than the screen did.

assay: Primary qHTS for Inhibitors of ATXN expression; conditions: HEK-293 ATXN2-luciferase reporter, luminescence, 24 h; series mostly up to 57 µM; further: nearly all actives have a fitted effect of over 55% in size
From the text: University of Utah School of Medicine, Salt Lake City, Utah
Spinocerebellar ataxia type 2 (SCA2) is a multisystem neurodegenerative disease caused by a dominantly acting mutation leading to expansion of a polyQ domain in the ataxin-2 protein (ATXN2). SCA2 patients develop progressive ataxia and later lose function in other neuronal systems. Prominent parkinsonian signs develop in some patients. Like many neurodegenerative disorders, no symptomatic or disease-modifying treatments are known.
The primary objective of the proposed research is to identify compounds inhibiting ATXN2 expression and to test them for efficacy in SCA2 mouse models. We have developed a cell-based assay paired with an in vivo mouse model using identical luciferase expression constructs. This approach takes advantage of an ATXN2-luciferase transgene, with the luciferase gene flanked by the upstream and downstream portions of the ATXN2 gene. Here we describe a 5-7 dose quantitative high thoroughput screen (qHTS) for compounds lowering ATXN2 expression. We screened the NIH Molecular Libraries Small Molecule Repository (MLSMR) and NCGC's mechanistically annotated (MIPE) and drug repurposing (NPC) collections of compounds for lowering expression of an ATXN2-luciferase reporter in HEK-293 cells. The assay is a multiplexed cell viability assay to ensure target reduction in the absence of cytotoxicity. Secondary qHTS assays included a CMV-luciferase reporter expressed in HEK-293 cells as well as a biochemical assay using recombinant luciferase to detect inhibitors of the reporter enzyme. Compounds that inhibit ATXN2 expression but is not cytotoxic were selected for confirmatory and secondary screens.
PROTOCOL TABLE (as described by Inglese J, Shamu CE and Guy RK. 2007)
SEQUENCE No. (e.g., 1, 2, 3, etc.); […] (e.g., Cells, Incubation, Reagent, etc.); VALUE; DESCRIPTION.
1; Cells; 4 uL; white, solid bottom, 1536-well Greiner assay plate.
2; Incubation; 2 hr; 37 degree C in 5% humidified CO2.
3; Compounds; 23 nL; Kalypsis pintool (Wako USA) equipped with a 1536-well pin head.
4; Incubation; 24 hr; 37 degree C in 5% humidified CO2.
5; Reagent; 1 uL; Gly-Phe-7-Amino-4-trifluoromethylcoumarin.
6; Incubation; 30 min; 37 degree C in 5% humidified CO2.
7; Detection; Fluorescence; ViewLux plate reader (PerkinElmer).
8; Reagent; 3 uL; SteadyGlo luciferase solution (Promega).
9; Incubation; 5 min; room temperature.
10; Detection; Luminescence; ViewLux plate reader (PerkinElmer).
NOTES (numbers refer to Sequence numbers above)
1. S2 cells expressing ATXN2-luciferase reporter were suspended in phenol-red free DMEM and dispensed in assay plates using a Multidrop Combi dispenser (Thermo Fisher Scientific).
2. Assay plates were incubated. Evaporation was prevented by covering assay plates with metal lids containing holes to allow gas diffusion.
3. Compounds were added in a dose response manner with the final concentrations of 57, 11.4, 2.28, 0.46, 0.091, 0.018, 0.0037 uM. Vehicle-only plates, with DMSO being pin-transferred to columns 5-48, were inserted uniformly at the beginning and the end of each library to monitor and record any shifts in assay performance.
5. 125 uM Gly-Phe-7-Amino-4-trifluoromethylcoumarin (MP Biomedicals) working concentration was used at a final concentration of 25 uM.
7. To assess cell viability; the assay plates were read using the ViewLux high-throughput CCD imager (PerkinElmer), wherein single end-point fluorescence measurement was acquired (excitation 405/10; emission 540/25 nm).
8. Detection reagent SteadyGlo Luciferase (Promega) was added to the assay plate.
10. Luminescence is then measured on the ViewLux imager equipped with a clear emission filter using a 2 sec exposure. All screening operations were performed on a fully integrated robotic system (Kalypsys) containing one RX-130 and two RX-90 anthropomorphic robotic arms (Staubli).
[…]
Potency means the concentration at half of the fitted maximal effect.

Compound | Potency
COC(=O)c1c(NC(=O)CCCOc2ccccc2)sc2c1CCC(C)C2 (stereo not given) | inactive
CC(=O)c1cccc(NC(=O)c2nc(-c3ccccc3)n(-c3cccc(C)c3)n2)c1 | inactive
CCN(CC)CCC(c1ccc2c(c1)OCO2)c1c(OC)cc(OC)c2c(-c3ccccc3)cc(=O)oc12 (stereo not given) | 31.6 µM (active)
CN(Cc1ccc(F)cc1)C(=O)CN1C(=O)c2ccccc2S1(=O)=O | inactive
CC1(C(=O)NCc2cccc3ccccc23)CCN1Cc1ccc(-c2ccccc2)o1 (stereo not given) | inactive
COc1ccccc1CNC(=O)C(=O)NCC(c1cccs1)S(=O)(=O)c1cccs1 (stereo not given) | inactive
CCOc1cc2ccccc2cc1C(=O)Nc1ccccn1 | inactive
C=CCn1c(C)cc(C(=O)CN2C(=O)c3ccccc3C2=O)c1C | 7.08 µM (active)
Cc1ccc(C)c(N2CCN(C(=O)CCc3nc4ccccc4[nH]3)CC2)c1 | inactive
Cc1cn(C)c(CC(=O)NCc2ccc(Cl)cc2)c1C(=O)O | inactive
Cc1ccc(-c2ncc(Cl)cc2-c2ccc(S(C)(=O)=O)cc2)cn1 | inactive
Cc1cc(C)n(-c2c(F)c(F)c(COC(=O)c3ccccc3)c(F)c2F)n1 | inactive
CC(=O)NC(c1cccs1)c1cc(Br)c2cccnc2c1O (stereo not given) | 5.01 µM (active)
Cc1cc(N/C=C\C(=O)c2ccc(Cl)c(Cl)c2)no1 | inactive
CCCOc1ccc(C(=O)C(CCC(CNCC)C(=O)c2ccc(OCCC)cc2)CNCC)cc1 (stereo not given) | 17.8 µM (active)
COc1ccc(NC(=O)CCC(=O)Nc2cc(OC)c(NC(=O)c3ccco3)cc2OC)c(OC)c1 | inactive
CC(C)(C)OC(=O)N1CCC(c2c(C(=O)N3CCc4ccccc4C3)cnn2-c2ccc(F)cc2)CC1 | inactive
COc1ccccc1NC(=O)C1=C(C)Nc2nc(SCC(=O)c3ccc(C)cc3)nn2C1c1ccccc1C (stereo not given) | inactive
COc1cc(Cl)cn2c(-c3cccc(NC4CNC4)n3)cnc12 | inactive
Cc1oc2ccc(O)c(CN3CCOCC3)c2c1C(=O)Nc1cccc(Cl)c1C | inactive
COc1ccc(-c2cc(-c3ccccc3)nc3c2COc2ccc(Cl)cc2-3)cc1 | inactive
CC(C)OC(=O)c1ccc(NCc2cc(O)ccc2O)cc1Cl | 17.8 µM (active)

Compound | Potency
CCOc1ccc(CNC(=O)c2cccc(Nc3nc4ccccc4n4nnnc34)c2)cc1OC | inactive
CC1CC(C)(C)n2c(O)c(N=NC(N)=S)c3cccc1c32 (stereo not given) | 28.2 µM (active)
COc1ccccc1CNC(=O)NCc1noc2ccc(C)cc12 | inactive
CCc1nc2ccc(C(=O)N(C)CCN(C)C)cn2c1N(CC)CCOC | inactive
COc1cc(/C=N/NC(=O)c2cc(-c3ccccc3C)nc3ccccc23)cc(OC)c1O | inactive
CCc1cc2c(-c3ccccc3)cc(=O)oc2c2c1OCN(Cc1ccc(C)cc1)C2 | inactive
Cc1cccc(C(C)C)c1NC(=O)C(NS(=O)(=O)c1cccc2nsnc12)c1ccccc1 (stereo not given) | inactive
Cc1cc(Nc2cccc(C(F)(F)F)c2)nc2ccc(NC(=O)c3ccc(=O)[nH]c3)cc12 | inactive
COc1ccc(OC)c(CNC(=O)Cn2nc(C)c3c(C)n(-c4ccccc4)nc3c2=O)c1 | inactive
COc1ccc(C2CC(c3ccccc3)=NN2C(=O)c2ccc(Cl)c([N+](=O)[O-])c2)cc1 (stereo not given) | 28.2 µM (active)
O=C1CC(c2ccc(F)cc2F)c2cc3c(cc2N1)OCO3 (stereo not given) | inactive
Cc1ccc(C(=O)Nc2cccc(C(F)(F)F)c2)cc1Nc1nc(-c2cccnc2)nc2c1cnn2C | 24.3 µM (active)
COc1ccc(CCNC(=O)CCCn2c(=O)c3ccccc3n(Cc3ccc(C)cc3)c2=O)cc1OC | inactive
Cc1onc(C(=O)NCc2ccc(F)cc2)c1[N+](=O)[O-] | inactive
Cc1c(Cl)cccc1NC(=O)C(=O)NCCc1csc2nc(-c3ccccc3F)nn12 | inactive
COc1ccc(CNc2nc(-c3ccccc3)nn2C(=O)c2ccccc2OC)cc1 | inactive
CN(Cc1ccccc1)c1ncnc2onc(-c3ccc(F)cc3)c12 | inactive
Cc1oc2ccc(O)c(CN3CCC(C)CC3)c2c1C(=O)Nc1ccccc1 | inactive
CCOC(=O)C1CCN(c2nc3c(S(=O)(=O)c4ccc(CC)cc4)nnn3c3ccc(Cl)cc23)CC1 | inactive
Cc1ccccc1Cn1nc(C)c(NC(=O)c2cc(-c3ccc(F)cc3)on2)c1C | inactive
CN(O)C(=S)c1ccccc1 | 3.98 µM (active)
Cn1cc(C(=O)c2ccc(Cl)cc2Cl)cc1C(=O)NN | inactive

Compound | Potency
CCN(CC)CCN(C(=O)c1cccc([N+](=O)[O-])c1)c1nc2ccc(OC)cc2s1 | inactive
CCc1ccc(OC2(C)CCN(CCOc3ccc(C)cc3)C2)cc1 (stereo not given) | inactive
Cc1cc(C)c2sc(NC(=O)c3ccc(S(=O)(=O)N4CCCC4)cc3)nc2c1 | inactive
CC(CN1CCCCC1)OC(=O)c1ccccc1Cl (stereo not given) | inactive
Cc1cc(N/N=C\c2ccc(Br)cc2)nc(-n2nc(C)cc2C)n1 | 10 µM (active)
CC(NCc1ccc2c(c1)nc(NC(=O)c1ccc(-c3cn[nH]c3)s1)n2CC(C)(C)O)C(C)(C)C (stereo not given) | 0.968 µM (active)
COc1ccc(Cl)cc1N(CC(=O)N/N=C/c1ccc(OCC(N)=O)cc1)S(C)(=O)=O | inactive
N#Cc1ccccc1Cn1cnc2nc3c(cc2c1=O)CCCC3 | inactive
CCC(C)N(C(=O)CSc1nnnn1-c1ccccc1OC)C1CCS(=O)(=O)C1 (stereo not given) | inactive
CCCCCCCc1ccc(CCc2cccc(O)c2C(=O)O)cc1 | inactive
Cc1ccc(/C=N/NC(=O)C2=NNC(c3ccccc3)(c3ccccc3)C2)c(O)c1 | 3.16 µM (active)
OCCC#Cc1ccc(N2C(c3ccsc3)=Cc3ccc(F)cc3C2c2c[nH]c3ccccc23)cc1 (stereo not given) | inactive
CCCc1c2oc(C(=O)O)cc(=O)c2cc2c(=O)cc(C(=O)O)n(CC)c12 | inactive
CCN(CC)c1ccc(C2C(C(N)=O)=C(C)Nc3nc(SCc4ccccc4)nn32)cc1 (stereo not given) | inactive
CCC(=O)N1CCc2cc(Br)cc(S(=O)(=O)CCC(=O)NCc3ccccc3OC)c21 | inactive
O=C(N/N=C/c1ccccc1O)/C(=C/c1ccccc1)CCO | 3.55 µM (active)
Cc1cc(C(C)(C)C)cc(C)c1N | inactive
Cc1nc2c(OCc3ccc(Cl)cc3Cl)cccn2c1N(C)CC1CC1 | inactive
COC(=O)Cc1ccc(OCC(=O)Nc2ccc(OC(F)(F)F)cc2)cc1 | inactive
O=C(N/N=C\c1ccc(Br)cc1)c1ccc(Cn2cccn2)o1 | inactive
CSc1ncnc2c1ncn2CC(=O)C1CCC2C3CCC4=CC(=O)CCC4(C)C3CCC12C (stereo not given) | 22.4 µM (active)
